D2 ag-1 = activates the human D2 dopamine receptor; HEK293 T-REx D2 cells, calcium flux agonist mode; AID 485358; P14416; activation, % at 2 µM; 0.53% of 340,000 active;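 active = activation over 3 SD above normal in the single-dose calcium agonist read, cut at about 30% in these data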
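In this primary screen, compounds producing a positive calcium signal within 180 s of addition to tetracycline-induced, force-coupled HEK293 Trex D2 cells are flagged; cells are dye-loaded with a no-wash calcium kit beforehand.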
D2 PAM-1 = positively modulates the human D2 dopamine receptor allosterically; P14416; HEK293 T-REx D2, calcium flux, EC20 dopamine potentiation; potentiation, % at 10 µM; 0.34% of 340,000 active; AID 485347;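 active = potentiation over 3 SD above the plate norm, cut at about 30% in these data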
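Using a no-wash calcium dye in inducible, force-coupled HEK293 Trex cells expressing D2, we tracked fluorescence each second for 180 s after compound, then for 180 s after EC20 dopamine to detect augmented signalling.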
D2 ag-2 = agonists of human D2 dopamine receptor (beta-arrestin); P14416; DiscoveRx PathHunter D2 beta-arrestin, luminescence, 90 min; 100% = 57 uM dopamine signal; activation, % (test concentration not listed); 0.084% of 360,000 active; AID 624465; in the data active = activation above about 40%; inconclusive = between about 15% and that limit
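Agonist mode: compounds alone added to overnight-plated D2 PathHunter cells for 90 min at 37 C, with 57 uM final dopamine (EC100) defining full response. Beta-arrestin recruitment detected by chemiluminescent reagent, read after 1 h at ambient temperature.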
D2 antag = antagonists of human D2 dopamine receptor | P14416 | HEK293 TREx D2 cells, calcium flux, dopamine EC80 | inhibition, % at 10 µM | 2% of 340,000 active | AID 485344; in the data active = inhibition above about 30%; inactive = below that, where a call was filed
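Dopamine at EC80 is the agonist stimulus; test compounds precede it by 180 s. Calcium flux read kinetically in a force-coupled, inducible HEK293 T-REx D2 cell line.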
D2 PAM-2 = human D2 receptor positive allosteric modulation; P14416; DiscoveRx D2 beta-arrestin cells, luminescence, 90 min; 100% = 57 uM dopamine signal; potentiation, % (test concentration not listed); 0.23% of 360,000 active; in the data active = potentiation above about 50%; inconclusive = mostly about 30% to 49%
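D2 cells co-treated with compound plus 50 nM dopamine (EC20) for 90 min at 37 deg C to detect potentiation. Beta-arrestin recruitment was read as enzyme-fragment luminescence after 1 h at ambient temperature. Full response was set by 57 uM dopamine.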
D3 arrestin ag = D3 receptor agonism confirmed, beta-arrestin readout | shares compounds with D2 ag-1 | DiscoveRx D3 beta-arrestin cells, luminescence, 90 min | Potency, µM (doses to about 76.9 µM), hits mostly activators | 4% of 2,300 active; also: nearly all actives have a fitted effect of over 70% in size
Target sequence (P35462 whole entry, looked up): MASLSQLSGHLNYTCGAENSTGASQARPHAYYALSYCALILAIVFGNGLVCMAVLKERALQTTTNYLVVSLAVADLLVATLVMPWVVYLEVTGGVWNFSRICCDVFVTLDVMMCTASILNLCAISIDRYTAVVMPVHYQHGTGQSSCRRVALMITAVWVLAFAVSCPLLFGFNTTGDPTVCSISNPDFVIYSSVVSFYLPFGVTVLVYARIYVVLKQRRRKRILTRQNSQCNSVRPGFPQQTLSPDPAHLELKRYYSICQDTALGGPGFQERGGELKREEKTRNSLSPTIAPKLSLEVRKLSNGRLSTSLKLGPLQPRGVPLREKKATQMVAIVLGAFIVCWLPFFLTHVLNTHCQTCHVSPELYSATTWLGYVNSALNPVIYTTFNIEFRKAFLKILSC
D2 ag-3 = counter-screen for D3 agonists: human D2 dopamine receptor agonism | Potency, µM (titrated, usually from 76.9 µM), usual class: activators | DiscoveRx PathHunter D2 beta-arrestin, luminescence, 90 min; response scale: percent relative to full dopamine signal | 5.9% of 2,300 active | shares compounds with D2 ag-1; also: nearly all actives have a fitted effect of over 70% in size
A number is an active result; i = inactive; ? = inconclusive; nt = no result shown; ! = not confirmed by another sample. Sampled rows, rich in hits. Any-hit rate of the full collection: about 2.4%. Unless noted, calls follow the shape of the dose curve; as a rule, active = well fitted activation curve with a large enough effect; inconclusive = small, poorly fitted or top-dose-only effect; inactive = flat fitted curve, though single readings scatter.

SMILES | D2 ag-1 | D2 PAM-1 | D2 ag-2 | D2 antag | D2 PAM-2 | D3 arrestin ag | D2 ag-3
CC1=C(C(=O)Nc2ccc(C)cc2C)C(c2ccc(O)cc2)n2nnnc2N1 (stereo unspecified) | i | i | nt | nt | nt | nt | nt
O=C(O)CC1(CC(=O)N2CCC(C(=O)O)CC2)CCCC1 | i | i | i | i | i | nt | nt
CC(C)NC(=O)CSc1cn(CC(=O)N2CCCCCC2)c2ccccc12 | i | i | nt | nt | nt | nt | nt
CCOc1ccccc1CNC(=O)c1ccc2c(c1)nc1n2CCCCC1 | nt | i | nt | nt | nt | nt | nt
CC(CCC(=O)O)C1CCC2C3CCC4C[C@H](O)CCC4(C)C3CC(=O)C12C (stereo partly specified) | 52 | i | i | i | i | i | i
O=C(O)C1CC=CCC1C(=O)Nc1ccc(N2CCN(Cc3ccccc3)CC2)cc1 (stereo unspecified) | 64 | i | i | i | i | i | i
COc1ccc(OC)c(NC(=O)c2cn(CC(C)C)c(=O)c3cc(OC)c(OC)cc23)c1 | i | i | nt | nt | nt | nt | nt
COc1c(C)cccc1C(=O)Nc1ccc(Cl)c(-c2nc3cc(C)ccc3o2)c1 | i | i | nt | nt | nt | nt | nt
COc1ccccc1N1CCN(CCCCOc2cccc3ccccc23)CC1 | 34.5 | i | i | 73.1 | i | i | i
O=C(Nc1cccc(Br)c1)N1CCC(CN2CCCCCC2)CC1 | i | i | nt | nt | nt | nt | nt
COc1ccc(C=NCC2OCCc3ccccc32)cc1OC (stereo unspecified) | 47 | i | i | i | i | i | i
Cc1ccccc1N(CC(N)=O)S(C)(=O)=O | i | i | i | i | i | nt | nt
O=C(OCCN1C(=O)c2cccc3c(N4CCOCC4)ccc(c23)C1=O)c1ccc(Cl)cc1 | 70.5 | i | i | i | i | i | i
O=C(CCN1C(=O)COc2ccccc21)NCCN1CCN(c2ccccc2F)CC1 | 35.6 | i | i | 44.7 | i | i | i
COc1ccc(-c2cc3ccc(O)c(CN4CCOCC4)c3oc2=O)cc1OC | i | i | nt | nt | nt | nt | nt
COc1ccccc1NC(=O)C(C)OC(=O)C(C)SCC(=O)Nc1ccc(C)cc1 (stereo unspecified) | i | i | i | i | i | i | i
COc1cccc(N2CN(CCc3ccccc3)CNC2=S)c1 | 37 | i | i | i | i | i | i
CC(/C=N/NC(=O)c1ccncc1)=C\c1ccccc1 | i | i | i | i | i | nt | nt
Cc1ccc(Cn2c(SCC(=O)NCc3ccccc3Cl)nc3ccsc3c2=O)cc1 | i | i | nt | nt | nt | nt | nt
OCCC1CN(CCCc2ccccc2)CCN1Cc1ccccc1 (stereo unspecified) | 57 | i | i | 40 | i | i | i
COc1ccccc1CNCC(=O)Nc1cc(S(=O)(=O)N2CCCCCC2)ccc1Cl | i | i | i | 85 | i | i | i
Cn1cccc1-c1cc(C(=O)N/N=C/c2ccc([N+](=O)[O-])cc2)[nH]n1 | i | i | i | i | i | nt | nt
Cn1c(CC(=O)NCCO)c(Sc2ccccc2)c2ccccc21 | 50 | i | i | i | i | i | i
COc1ccc(NC(=O)c2cnc3cc(C)ccn3c2=O)c(OC)c1 | i | i | nt | nt | nt | nt | nt
COc1cc(/C=C2/C(=N)N3C(SC)=NSC3=NC2=O)ccc1OC(=O)c1ccco1 | i | i | i | i | i | nt | nt
SMILES | D2 ag-1 | D2 PAM-1 | D2 ag-2 | D2 antag | D2 PAM-2 | D3 arrestin ag | D2 ag-3
O=C(CCN1CCN(c2ccccc2)CC1)NNC(=O)Cc1c(F)cccc1Cl | 79 | i | i | 60 | i | ? | i
CC(=O)CSc1nnc(-c2ccc(S(=O)(=O)N3CCCC3)cc2)n1C | i | i | i | i | i | nt | nt
COc1ccc(C2c3c(-c4ccccc4)n[nH]c3C(=O)N2c2ccc(C(=O)O)cc2)cc1 (stereo unspecified) | i | i | i | 39 | i | i | i
O=C(c1ccccc1F)N1CCN(Cc2ccccc2F)CC1 | i | i | i | i | i | nt | nt
COc1ccc(OC)c(-c2nc(C(=O)NCCCN3CCOCC3)cc3c2[nH]c2ccccc23)c1 | i | i | i | i | i | nt | nt
N/C(=N\OC(=O)c1ccc(Cl)cc1)c1ccccn1 | i | i | i | i | i | nt | nt
COCCNC(=O)c1ccc(CS(=O)(=O)c2ccccc2OC)o1 | i | i | i | i | i | nt | nt
COc1cccc(Cn2c(NCc3ccc(C)cc3)nc3c2c(=O)n(C)c(=O)n3C)c1 | i | i | nt | nt | nt | nt | nt
O=C(c1cnc(N2CCCCC2)c2ccccc12)N1CCN(c2cccc(Cl)c2)CC1 | i | i | nt | nt | nt | nt | nt
COc1ccccc1N=c1scc(-c2ccc(S(=O)(=O)N3CCCC3)cc2)n1C | i | i | nt | nt | nt | nt | nt
Cc1ccc(OCc2nc(-c3ccc(C(=O)NCCc4ccc(Cl)cc4)cc3)oc2C)cc1 | i | i | nt | nt | nt | nt | nt
O=C(c1noc2c1CCCC2)N1CCCC(N2CCN(c3ccccc3F)CC2)C1 (stereo unspecified) | 41 | i | i | i | i | i | i
CCCCOc1ccccc1C1CC(=O)Nc2ccc3ccccc3c21 (stereo unspecified) | i | i | nt | nt | nt | nt | nt
COc1ccc(-c2cc(C(=O)Nc3cc(C)on3)no2)cc1 | i | i | i | i | i | nt | nt
O=C(NCCc1ccccc1)c1cnc2sc(N3CCCCCC3)nn2c1=O | i | i | nt | nt | nt | nt | nt
COc1ccccc1CNC(=O)C1CCCN(c2nnc(-n3c(C)ccc3C)s2)C1 (stereo unspecified) | i | i | nt | nt | nt | nt | nt
Fc1ccccc1N1CCN(C2CCCN(Cc3ccccc3C(F)(F)F)C2)CC1 (stereo unspecified) | nt | i | i | nt | i | i | i
CCc1ccc(NC(=O)C2=CC(c3ccc4c(c3)OCO4)=NS(=O)(=O)N2C)cc1 | i | i | nt | nt | nt | nt | nt
CC(CNC(=O)C1CCN(Cc2cc3ccccc3n2Cc2ccccc2)CC1)c1ccccc1 (stereo unspecified) | i | i | nt | nt | nt | nt | nt
Cc1ccc(C)c(N2CCN(C(=O)CCc3c(C)nn(-c4ccc(N5CCCC5)nn4)c3C)CC2)c1 | i | i | nt | nt | nt | nt | nt
CCOC(=O)c1c(-c2ccccc2)oc2ccc(NS(=O)(=O)c3cc(C)c(C)cc3C)cc12 | nt | i | nt | nt | nt | nt | nt
COC(=O)C1=C(C)OC(N)=C(C#N)C1c1cc2cc(C)ccc2nc1Cl (stereo unspecified) | i | i | i | i | i | nt | nt
Nc1nc(CN2CCN(c3ccc(F)cc3)CC2)nc(N2CCCc3ccccc32)n1 | 59.8 | i | i | 54.4 | i | i | i
CCn1c(CN2CCCCC2)nc2cc(NC(=O)c3cccc([N+](=O)[O-])c3)ccc21 | i | i | nt | nt | nt | nt | nt
Cc1cc(F)ccc1-n1nnc(C(N)=O)c1C | i | i | nt | nt | nt | nt | nt
CCOc1ccc2oc(=O)cc(CN3CCN(C(=O)c4ccc(Cl)cc4)CC3)c2c1 | i | i | nt | nt | nt | nt | nt
